Screening results deposited in PubChem BioAssay by National Center for Advancing Translational Sciences (NCATS).
Compounds with a hit are over-represented: about 5.3% of the library has one in this group of screens.
Tau fluor cs: counter-screen for tau fibril formation inhibitors. tau K18 P301L Alexa594 fluorescence, heparin fibrillization. Potency, µM (highest dose often 57.7 µM), for the others: at the top dose activity change, negative = decrease. 0.93% of 280,000 active; further: potency means the concentration at half of the fitted maximal effect; nearly all actives have a fitted effect of over 55% in size
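Human K18 P301L tau (15 uM unlabeled plus 0.24 uM Alexa 594-labeled, final) in 100 mM sodium acetate pH 7 was mixed with compound and 20 uM heparin and incubated 6 hr at 37 C.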
Tau ThT inhib: tau fibrillization inhibition (ThT binding); P10636; recombinant tau K18 P301L (four-repeat tau fragment), heparin-induced fibrillization, ThT fluorescence; Potency, µM (series often up to 57.4 µM), for the others: top-dose activity, negative = inhibition, usual class: inhibitors; 2.1% of 270,000 active; further: potency means the concentration at half of the fitted maximal effect; nearly all actives have a fitted effect of over 55% in size
Target sequence (P10636 561-689 P618L limits assumed): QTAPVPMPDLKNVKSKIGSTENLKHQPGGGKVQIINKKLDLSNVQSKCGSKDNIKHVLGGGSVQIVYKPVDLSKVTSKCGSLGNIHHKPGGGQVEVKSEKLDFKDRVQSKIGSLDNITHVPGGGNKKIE
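In this qHTS, human K18 P301L tau is incubated with compound and heparin for 6 hr at 37 C, and Thioflavin T fluorescence then reports fibril load.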
Tau FP inhib: inhibitors of human tau fibril formation; P10636; K18 P301L tau heparin fibrillization, Alexa594 FP, 6 h; Potency, µM (titrated, usually from 57.7 µM), for inactives: at the highest dose activity, negative = inhibition, usual class: inhibitors; 0.39% of 280,000 active; further: potency means the concentration at half of the fitted maximal effect; nearly all actives have a fitted effect of over 55% in size
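Human tau K18 […] P301L fragment, 15 uM unlabeled plus 0.24 uM Alexa 594-labeled tau (final), with compound and 20 uM heparin in 100 mM sodium acetate pH 7; 6 hr at 37 C, then Alexa 594 FP read.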
Sfp PPTase inh: Sfp phosphopantetheinyl transferase inhibition; Biochemical Sfp PPTase activity, qHTS; Potency, µM, without a hit: largest response in the series, negative = inhibition, most hits filed as inhibitors; 3.5% of 310,000 active;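 further: the enzyme is Sfp with the accession as filed and its product quenches rhodamine fluorescence; potency means the concentration at half of the fitted maximal effect; 0% = enzyme reaction without inhibitor and -100% = no enzyme wells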
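Fluorescence-quenching assay: 15 nM Sfp-PPTase preincubated 15 min at room temperature with compound, then 5 uM rhodamine-CoA and 12.5 uM BHQ-2-labelled YbbR peptide added. Fluorescence (ex 525/em 598 nm) read at start and after 30 min; difference gives rate.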
KDM4E inh: blocks human JMJD2E demethylase activity | Potency, µM (doses to about 57.1 µM), for the others: at the highest dose activity change, negative = inhibition, usual class: inhibitors | 1.6% of 230,000 active | JMJD2E catalytic domain, FDH-coupled NADH fluorescence (FDH is formaldehyde dehydrogenase) | B2RXH2 | AID 2147; active means well fitted inhibition curve with a large enough effect, not every such curve was filed as active; inconclusive means small, poorly fitted or top-dose-only effect, or another doubt; inactive means no such curve, though single readings can be large or run the other way;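 further: potency means the concentration at half of the fitted maximal effect; 0% = wells with enzyme and -100% = buffer wells without enzyme; nearly all actives have a fitted effect of over 50% in size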
Target sequence (B2RXH2 1-337 limits assumed): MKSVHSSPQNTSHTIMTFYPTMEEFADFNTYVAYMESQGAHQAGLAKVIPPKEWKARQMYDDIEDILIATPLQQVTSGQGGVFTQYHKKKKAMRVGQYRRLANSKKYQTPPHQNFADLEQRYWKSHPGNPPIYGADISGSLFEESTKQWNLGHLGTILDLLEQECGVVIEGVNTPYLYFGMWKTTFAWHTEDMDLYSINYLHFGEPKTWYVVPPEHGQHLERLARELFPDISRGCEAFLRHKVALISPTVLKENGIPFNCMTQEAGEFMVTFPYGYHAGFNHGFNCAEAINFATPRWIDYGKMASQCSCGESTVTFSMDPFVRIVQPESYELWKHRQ
FBPA coupling cs: coupling enzyme interference in Giardia aldolase counter-screen; coupling enzyme system counterscreen, AmpLite Red fluorescence; activity change, negative = inhibition, % at 58.2 µM, hits read low; 0.67% of 290,000 active; AID 2472; in the data active means activity change below about -30%
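First, compound is pin-transferred into glyceraldehyde-3-phosphate coupling-enzyme reagent at 57.5 uM final and held 10 min at RT. Next, substrate, coupling system and AmpLite Red are added. After 20 min RT, fluorescence (525/598 nm) is read.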
Numbers without * were called inactive; ? = inconclusive; / = no result given; [ ] = another dose, or the depositor's remark. Unless noted, the call rests on the fitted dose curve; in most records, active means well fitted curve in the direction sought with a large enough effect; inconclusive means small, poorly fitted or top-dose-only effect, or another doubt; inactive means no such curve, though single readings can be large; an effect the other way counts as inactive or inconclusive. Unless noted, on the % scale 0 is the no-effect control and ±100 the full control effect.

SMILES	Tau fluor cs	Tau ThT inhib	Tau FP inhib	Sfp PPTase inh	KDM4E inh	FBPA coupling cs
COc1cccc(Nc2ncc3nc(-c4cn(C)c5ccccc45)c(=O)n(CCC#N)c3n2)c1	/	/	/	14%	/	0
Cc1ccccc1/C=N/NC(=O)Cn1cnc([N+](=O)[O-])n1	-7%	-5%	2%	2%	-2%	-3
O=[N+]([O-])c1ccc2c(c1)S(=O)(=O)C=C2	/	/	/	?	/	-2
O=C(Cn1c(=O)n(Cc2ccc(C(=O)NCc3ccc4c(c3)OCO4)cc2)c(=O)c2ccccc21)Nc1cccc(Cl)c1	-12%	5%	?	/	/	/
CCOC(=O)C1CCCN(c2ccc(NC(=O)c3snc4c(=O)[nH]c(C)nc34)cc2)C1 (centres undefined)	?	?	5%	12%	-12%	-1
CN(c1ccccc1)S(=O)(=O)c1cccc(C(=O)NCCc2ccc(O)c(O)c2)c1	?	?	-7%	18µM*	14µM*	-8
O=C(NC1(C(F)(F)F)NC(=O)N(Cc2ccco2)C1=O)c1cccnc1 (centres undefined)	0%	-5%	-3%	?	3%	1
O=c1c2c3c(sc2n2c(=S)[nH]nc2n1-c1ccccc1)CCC3	2%	/	6%	-20%	0%	4
COc1cccc(CN(C(=O)/C=C/c2ccco2)C2CCS(=O)(=O)C2)c1 (centres undefined)	/	/	/	25µM*	/	0
COc1ccccc1CNC(=O)c1cc2cccc3c2n1CCS3	-28%	-14%	3%	/	/	/
COc1ccc(-c2cc(=O)c3ccccc3o2)cc1OC	-14%	?	-9%	35µM*	?	-27
COc1ccccc1CNc1ncnc2ccc(-c3cccc(NS(C)(=O)=O)c3)cc12	/	/	/	-9%	/	-2
CCN(C(=O)c1cnc(N2CCN(c3ncccn3)CC2)c2ccccc12)c1cccc(Cl)c1	-6%	-13%	5%	40µM*	?	-9
CCn1c(C)cc(/C=C2/NC(=O)N(c3ccccc3)C2=O)c1C	-13%	?	-7%	-7%	25µM*	0
Cc1ccc(Cl)cc1NC(=O)Nc1cccs1	?	-16%	17%	50µM*	2%	0
CN(Cc1ccco1)c1ncncc1-c1ccccc1C(F)(F)F	/	/	/	-22%	/	2
O=C1CC(c2nnc(Cc3ccccc3Cl)o2)CN1c1ccccc1 (centres undefined)	-12%	-7%	-4%	/	/	/
CCCn1c(=O)c2ccccc2n2c(SCC(=O)c3ccccc3)nnc12	-4%	2%	3%	2%	0%	0
O=C(O)c1ccccc1-c1ccc(/C=c2\sc3nc4cc(Br)cnc4n3c2=O)o1	-20%	?	?	35µM*	-28%	-14
CN(c1cccc(NC(=O)Nc2cccc(Cl)c2)c1)S(C)(=O)=O	?	-6%	?	-2%	-1%	0
COc1ccccc1N1C(=O)CC(Sc2n[nH]c(-c3cccc(C)c3)n2)C1=O (centres undefined)	-22%	?	-25%	5.6µM*	1%	1
CCOC(=O)Nc1sc(C)c(C)c1C(=O)OCC	1%	-5%	-5%	-28%	1%	-2
Cc1ccc(-n2ncc3c(NCCC4=CCCCC4)ncnc32)cc1C	-11%	-4%	?	/	/	/
COc1cccc(CNC(=O)CN(c2ccc(C)cc2)S(=O)(=O)N(C)C)c1OC	-8%	3%	3%	/	/	/
COc1ccc(C(C[N+](=O)[O-])c2c(C)[nH]n(-c3ccccc3)c2=O)cc1 (centres undefined)	/	/	/	40µM*	/	-39*
SMILES	Tau fluor cs	Tau ThT inhib	Tau FP inhib	Sfp PPTase inh	KDM4E inh	FBPA coupling cs
CCCCC(=O)NNC(=S)NC(=O)CCC	-12%	?	-8%	79µM*	-3%	-12
CC(=O)N/N=C/c1cc(C(C)(C)C)cc(/C=N/NC(C)=O)c1O	12%	-1%	8%	14%	22µM*	-2
CC(=O)Nc1ccc(N=Nc2c(C)[nH]n(C(N)=S)c2=O)cc1	-22%	8.9µM*	-7%	40µM*	-4%	0
COc1cccc(CNc2ccccn2)c1O	/	/	/	15%	/	1
NCCCC[C@H](N)C(=O)N[C@@H](CCCN=C(N)N)C(=O)N1CCC[C@H]1C(=O)N1CCC[C@H]1C(=O)NCC(=O)N[C@@H](Cc1ccccc1)C(=O)N[C@@H](CO)C(=O)N1CCC[C@H]1C(=O)N[C@@H](Cc1ccccc1)C(=O)O	/	/	/	6%	/	-2
CC(C)c1nn2c(=O)cc(COC(=O)c3ccc(NC(=O)CCc4ccccc4)cc3)nc2s1	-1%	-1%	-3%	/	/	/
COc1cccc(Nc2ccc(-n3ccnc3)nn2)c1	-23%	-15%	7%	4%	7%	0
CC(=O)OCCCn1c(C)[n+](C)c2cc(Cl)c(Cl)cc21	-10%	-10%	2%	1%	?	2
Cc1nc(NCc2ccccc2)c2nc(-c3ccccc3)n(CCN3CCCC3)c2n1	0%	1%	6%	7%	?	7
CN1CCN(c2cc(N3CCc4ccccc4C3)c(F)cc2[N+](=O)[O-])CC1	-27%	13µM*	-1%	-13%	3%	2
